The results in this text go back to PubChem BioAssay AID1347385 (Zoeller Lab, School of Medicine, Boston University, 2020).

The structures appear in SMILES notation. Among all 20,000 compounds or so, about 85 (0.4%) were called active.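 The calls were made as follows: active = cell survival signal 2 SD away from solvent-only control wells, confirmed on one or two retests; inactive = the rest.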 Shown is part of a subset that was picked to be rich in actives.

The assay in a line: phospholipid synthesis inhibitors, CHO cells, primary screen, ZR-82 cells, Enamine library, screen 3 (AID 1347385).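 Also: 3 h compound exposure then viability read about one day after UV.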 The conditions noted are these: ZR-82 CHO cells, pyrene fatty acid UV survival, CellTiter Blue, peroxisome-deficient CHO-K1 mutant line, plus DGAT-1, DGAT-2 and ACAT inhibitors; at 10 µM unless noted. (Alamar Blue is a resazurin reagent that responds to reducing activity.)
As for `O=S(=O)(c1ccc(F)c(F)c1)N1CCN(c2ccc(O)cc2)CC1`, the result was inactive.
The value for `FC(F)(F)c1ccc(Oc2ccc(Cl)c3cccnc23)nc1` was “inactive”; that for `CCOC(=O)/C(=C\c1ccc(C)s1)c1nc2sc(C)c(C)c2c(=O)[nH]1` was “inactive”.
With `CC(C)NC(=S)NN=C1CCCCCCCCCCC1` the entry was “inactive”; with `O=C1C=CC(=O)N1c1ccc(Br)cc1`, “inactive”.
With `O=C(NC1CCCCCCC1)c1ccc(=O)[nH]c1` the entry was “inactive”; with `Cc1ccc(C)n1-n1c(C)nc2sc3c(c2c1=O)CCCC3`, “inactive”; with `Cc1cc(C=C2Sc3ccccc3N2C)cc(C)[n+]1CCCn1ccnc1`, “inactive”.
`Cc1ccc(C2=Nn3cc(-c4ccccc4)nc3SC2)cc1`: the result was inactive.
As to `Cc1cc(NC(=O)COC(=O)C2=NNC(=O)CC2)no1`, the outcome was inactive.
The value for `CC(C)CN(C(=O)CSc1nncn1C)C1CCS(=O)(=O)C1` (stereo not drawn) was “inactive”; that for `O=C(O)CCN1C(=O)C2CC=CCC2C1=O` (stereo not drawn) was “inactive”; that for `CN(C)/N=C/C=C1\CCC/C(=C\c2cc(Br)cs2)C1=O` was “inactive [setting not given]”.
With `O=C(NC(O)C(Cl)(Cl)Cl)C12CC3CC(CC(C3)C1)C2` (stereo not drawn) the entry was “inactive”.
With `C(=N\n1c(-c2ccc(-c3ccccc3)cc2)csc1=NCCc1ccccc1)/c1ccccn1` the entry was “inactive [setting not given]”; with `CCN(CC)[P+](N)(c1nc2ccccc2n1C)N(CC)CC`, “inactive”.
For `Clc1ccc2nc(N/N=C/c3cccc4nccnc34)nc(-c3ccccc3)c2c1`, the outcome is “inactive [setting not given]”.
With `NC1=NC(c2c(Cl)cccc2Cl)n2c(nc3ccccc32)N1` (stereo not drawn) the entry was “inactive”; with `O=C1NC(c2ccc3ncccc3c2)C(C(=O)c2cccnc2)C(O)(C(F)(F)F)N1` (stereo not drawn), “inactive”.
As to `O=S1(=O)N=C(N2CCC(c3nc4ccccc4o3)CC2)c2ccccc21`, the result was inactive.
With `Cc1cc(-c2csc(N)n2)c(C)c(C)c1C`, the result was inactive.
Regarding `CC(C)CC(C(=O)NNC(=O)c1ccco1)N1C(=O)C2CC=CCC2C1=O` (stereo not drawn), the outcome was inactive.
The value for `Cc1sc2nc(-c3cccs3)nc(Sc3nnc(C4CC4)o3)c2c1C` was “inactive”.
